Activity calls are given as the source filed them. Rule for the calls: active = hit-call score of the fitted dose curve at least 0.9, where 1 is the maximum; inactive = score below 0.9.

Read-out in test [1]: Vascular cell adhesion molecule 1 (VCAM1), VCAM1 (gene 7412)
Kind of test: BSK_4H_VCAM1: BioMAP Diversity Plus: 4H Assay for Vascular cell adhesion molecule 1 (VCAM1) Biomarker Activity (AID 2283033).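 For outcome: cell-surface VCAM-1 protein measured by ELISA.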 To be noted: primary human endothelial cells (HUVEC); actives raise or lower the signal. In outline: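 Primary human umbilical vein endothelial cells were exposed to chemicals for 24 h, after which VCAM-1 was quantified by ELISA. Responses were fitted bidirectionally against DMSO as negative control and activity baseline.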

Read-out in test [2]: Interferon-gamma inducible Protein 10 (IP10), CXCL10 (gene 3627)
Description: BSK_BE3C_IP10: BioMAP Diversity Plus: BE3C Assay for Interferon-gamma inducible Protein 10 (IP10) Biomarker Activity (AID 2283034). To be noted: primary human bronchial epithelial cells; actives raise or lower the signal. In outline: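 Human primary bronchial epithelial cells were exposed to chemicals for 24 hours, after which IP-10 levels were measured by ELISA. Data were fitted bidirectionally against DMSO, which served as the negative control and activity baseline.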

Read-out in test [3]: Monokine induced gamma interferon (MIG), CXCL9 (gene 4283)
Kind of test: BSK_BE3C_MIG: BioMAP Diversity Plus: BE3C Assay for Monokine induced gamma interferon (MIG) Biomarker Activity (AID 2283035).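 Note: MIG protein measured by ELISA in BE3C cultures after 24 h of dosing.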 To be noted: primary human bronchial epithelial cells; actives raise or lower the signal. An outline of the steps: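 MIG level was determined by ELISA after 24 h chemical treatment of primary human bronchial epithelial cells. Values were fitted bidirectionally with DMSO as the negative control and activity baseline.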

Read-out in test [4]: Transforming growth factor beta 1 (TGFb1), TGFB1 (gene 7040)
Kind of test: BSK_BE3C_TGFb1: BioMAP Diversity Plus: BE3C Assay for Transforming growth factor beta 1 (TGFb1) Biomarker Activity (AID 2283036). To be noted: primary human bronchial epithelial cells; actives raise or lower the signal. In outline:
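Human primary bronchial epithelial cells (BE3C system) were dosed with chemical and TGF-b1 levels measured by ELISA at 24 h. Activity was fitted bidirectionally relative to DMSO negative control as baseline.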

Read-out in test [5]: urokinase plasminogen activator (uPA), PLAU (gene 5328)
Description: BSK_BE3C_uPA: BioMAP Diversity Plus: BE3C Assay for urokinase plasminogen activator (uPA) Biomarker Activity (AID 2283038).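 For outcome: uPA protein level quantified by ELISA in cell cultures; uPA read one day after compound addition.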 To be noted: primary human bronchial epithelial cells; actives raise or lower the signal. An outline of the steps: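 ELISA for uPA on human primary bronchial epithelial cultures 24 h post-treatment, gain or loss against DMSO. Parallel SRB staining (0.1% after 10% TCA fixation, 560 nm) assessed overt cytotoxicity.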

Read-out in test [6]: Urokinase-type plasminogen activator receptor (uPAR), PLAUR (gene 5329)
Description: BSK_BE3C_uPAR: BioMAP Diversity Plus: BE3C Assay for Urokinase-type plasminogen activator receptor (uPAR) Biomarker Activity (AID 2283039).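 Note: cells exposed to compound for one day before measurement.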 To be noted: primary human bronchial epithelial cells; actives raise or lower the signal. In outline:
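Primary human bronchial epithelial cells were dosed with chemical and harvested 24 h later; uPAR was quantified by ELISA. Activity was fitted bidirectionally against DMSO as negative control and baseline.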

Read-out in test [7]: Interleukin-6 (IL6), IL6 (gene 3569)
Description: BSK_CASM3C_IL6: BioMAP Diversity Plus: CASM3C Assay for Interleukin-6 (IL6) Biomarker Activity for (AID 2283040). To be noted: primary human coronary artery smooth muscle cells; actives raise or lower the signal.

Read-out in test [8]: Tissue plasminogen activator (tPA), PLAT (gene 5327)
Kind of test: BSK_BE3C_tPA: BioMAP Diversity Plus: BE3C Assay for Tissue plasminogen activator (tPA) Biomarker Activity (AID 2283041).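 Note: tPA level quantified by ELISA one day after compound addition.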 To be noted: primary human bronchial epithelial cells; actives raise or lower the signal. An outline of the steps:
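Human primary bronchial epithelial cells were dosed with chemical and tPA biomarker levels measured by ELISA 24 hours later. Activity was fitted bidirectionally against DMSO as negative control and baseline.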

Read-out in test [9]: Interleukin-8 (IL8), CXCL8 (gene 3576)
Description: BSK_CASM3C_IL8: BioMAP Diversity Plus: CASM3C Assay for Interleukin-8 (IL8) Biomarker Activity (AID 2283042).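 Note: IL-8 protein level quantified by ELISA.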 To be noted: primary human coronary artery smooth muscle cells; actives raise or lower the signal.

Read-out in test [10]: Human Leukocyte Antigen - DR isotype (HLADR), HLA-DRA (gene 3122)
Kind of test: BSK_CASM3C_HLADR: BioMAP Diversity Plus: CASM3C Assay for Human Leukocyte Antigen - DR isotype (HLADR) Biomarker Activity (AID 2283043).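 Note: cell-surface HLA-DR protein level quantified by ELISA.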 To be noted: primary human coronary artery smooth muscle cells; actives raise or lower the signal.

Read-out in test [11]: Macrophage colony-stimulating factor (MCSF), CSF1 (gene 1435)
Kind of test: BSK_CASM3C_MCSF: BioMAP Diversity Plus: CASM3C Assay for Macrophage colony-stimulating factor (MCSF) Biomarker Activity (AID 2283044).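 Note: M-CSF protein amount quantified by ELISA after 24 h exposure.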 To be noted: primary human coronary artery smooth muscle cells; actives raise or lower the signal.

Read-out in test [12]: Low-density lipoprotein receptor (LDLR), LDLR (gene 3949)
Kind of test: BSK_CASM3C_LDLR: BioMAP Diversity Plus: CASM3C Assay for Low-density lipoprotein receptor (LDLR) Biomarker Activity (AID 2283045).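 Note: LDLR protein level on the cell surface quantified by ELISA.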 The settings on record: primary human coronary artery smooth muscle cells; actives raise or lower the signal.

Read-out in test [13]: Monocyte Chemoattractant Protein-1 (MCP1), CCL2 (gene 6347)
Kind of test: BSK_CASM3C_MCP1: BioMAP Diversity Plus: CASM3C Assay for Monocyte Chemoattractant Protein-1 (MCP1) Biomarker Activity (AID 2283046).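 Note: MCP-1 level quantified by ELISA 24 h after dosing.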 To be noted: primary human coronary artery smooth muscle cells; actives raise or lower the signal.

Test [14] can be described thus: BSK_CASM3C_Proliferation: Cell Proliferation Assessment in the BioMAP Diversity Plus: CASM3C Assay (AID 2283047).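 Note: sulforhodamine B total protein stain as relative cell number at 560 nm; sub-confluent cells exposed 48 h before staining; fitted both ways against DMSO so gain or loss of cell number.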 The settings on record: primary human coronary artery smooth muscle cells.
Read-out in test [15]: Monokine induced gamma interferon (MIG), CXCL9 (gene 4283)
Kind of test: BSK_CASM3C_MIG: BioMAP Diversity Plus: CASM3C Assay for Monokine induced gamma interferon (MIG) Biomarker Activity (AID 2283048). The settings on record: primary human coronary artery smooth muscle cells; actives raise or lower the signal.

Read-out in test [16]: serum amyloid A (SAA), SAA1 (gene 6288)
Kind of test: BSK_CASM3C_SAA: BioMAP Diversity Plus: CASM3C Assay for serum amyloid A (SAA) Biomarker Activity (AID 2283049).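 Note: SAA protein level quantified by ELISA.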 To be noted: primary human coronary artery smooth muscle cells; actives raise or lower the signal.

Test [17] is described as follows: BSK_CASM3C_SRB: Viability Assessment in the BioMAP Diversity Plus: CASM3C Assay (AID 2283050).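 Note: total protein by SRB staining as cytotoxicity measure in parallel cultures.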 The settings on record: primary human coronary artery smooth muscle cells.
Read-out in test [18]: Thrombomodulin, THBD (gene 7056)
Description: BSK_CASM3C_Thrombomodulin: BioMAP Diversity Plus: CASM3C Assay for Thrombomodulin Biomarker Activity (AID 2283051).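 Note: thrombomodulin protein level measured by ELISA 24 h after dosing.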 The settings on record: primary human coronary artery smooth muscle cells; actives raise or lower the signal.

Read-out in test [19]: Tissue Factor, F3 (gene 2152)
Kind of test: BSK_CASM3C_TissueFactor: BioMAP Diversity Plus: CASM3C Assay for Tissue Factor Biomarker Activity (AID 2283052).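 Note: cell surface tissue factor protein level read by ELISA.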 To be noted: primary human coronary artery smooth muscle cells; actives raise or lower the signal.

For `CC(C)CCCCCCOC(=O)c1ccccc1C(=O)OCCCCCCC(C)C`, the outcome in test [1], in [2], in test [3], in test [4], in test [5] and in [6] was inactive. Further, the outcome in [7], in test [8], in [9], in test [10], in [11] and in test [12] was inactive. Further, the result in test [13], in [14], in test [15], in test [16], in test [17] and in test [18] was inactive. Also, the half-maximal activity concentration (AC50) in test [19] was 0.0332 µM (active).
On to `CCCCCCCCC(=O)NCc1ccc(O)c(OC)c1`, for which the result in test [1], in [3], in test [4], in test [5], in test [6] and in test [7] was inactive. Further, the result in [8], in test [9], in test [11], in [12], in [13] and in test [15] was inactive. Also, the outcome in test [16], in [17], in test [18] and in test [19] was inactive. In addition, the concentration at half-maximal activity (AC50) in [2] was 20 µM (active); in [10], 32.3 µM (active); in test [14], 20 µM (active).
As to `CN(C)N=O`, the result in test [1], in [2], in [3], in test [4], in [5] and in test [6] was inactive. Moreover, the result in [7], in test [8], in test [9], in test [10], in [11] and in test [12] was inactive. Besides, the result in test [13], in [14], in test [15], in test [16], in [17] and in [18] was inactive. Moreover, the result in test [19] was inactive.
As for `O=[N+]([O-])c1ccc(O)c([N+](=O)[O-])c1`, the result in test [1], in test [3], in [4], in [5], in test [6] and in test [7] was inactive. For the same compound, the outcome in test [8], in [9], in test [10], in test [11], in test [12] and in test [13] was inactive. Further, the result in [14], in [15], in test [16], in test [17], in [18] and in test [19] was inactive. The concentration at half-maximal activity (AC50) in [2] is 29.8 µM (active).
As for `CC(=O)OC(c1ccccc1)C(Cl)(Cl)Cl` (stereo unspecified), the result in test [1], in test [2], in [3], in test [5], in test [6] and in [7] was inactive. Moreover, the outcome in test [8], in test [9], in test [10], in test [11], in [12] and in test [13] was inactive. In addition, the result in [14], in [15], in test [16], in [17], in test [18] and in test [19] was inactive.
As for `BrCCBr`, the outcome in [1], in test [2], in test [3], in [4], in test [5] and in [6] was inactive. Also, the outcome in test [7], in test [8], in test [9], in test [10], in [11] and in test [12] was inactive. For the same compound, the outcome in [13], in test [15], in test [16], in test [17], in [18] and in test [19] was inactive. The AC50 in test [14] was 0.197 µM (active).
For the compound `COP(=S)(OC)Oc1c(Cl)cc(C)cc1Cl`, the AC50 in test [1] was 26.9 µM (active); in test [9], 0.213 µM (active); in test [14] it was 20 µM (active); in [19], 5.88 µM (active). In addition, the outcome in [2], in test [3], in test [4], in [5], in test [6] and in test [7] was inactive. The result in [8], in test [10], in test [11], in test [12], in test [13] and in [15] was inactive. The outcome in test [16], in [17] and in test [18] was inactive.
Regarding `ClC(Cl)=C(Cl)C(Cl)=C(Cl)Cl`, the AC50 in test [1] was 34.8 µM (active); in test [2], 31.5 µM (active); in test [5], 20 µM (active); in test [7], 3.97 µM (active); in test [14], 1.52 µM (active); in [18], 0.0235 µM (active). For the same compound, the outcome in test [3], in [4], in [6], in [8], in test [9] and in test [10] was inactive. The result in test [11], in test [12], in test [13], in [15], in test [16] and in [17] was inactive. Also, the result in [19] was inactive.

The record behind these values is PubChem BioAssay (EPA / NIEHS).
